Measurements published in the supplement of paper PMC10981050.
Several values for one entry are separate records, joined by “and”; a condition that tells them apart may be missing. Equal entries are not always repeated. Structures can show the parent of a compound that is named as a salt.

Experiments:
Experiment in all cases: cell viability relative to vehicle control; higher = less cytotoxic
Conditions in all cases: 10 µM
[1] = tested on: K562
Method in brief: (§1)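 Mutant clones made by CRISPR editing and their isogenic wild-type counterparts, from four leukaemia lines, were exposed to a single 10 µM dose of each library compound for 48 h. The supernatant was then removed and CellTiter-Glo luminescence was read. Viability was reported as percent of the on-plate vehicle control.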

[2] = tested on: MARIMO
Method in brief: as §1

[3] = tested on: MOLM14
Method in brief: as §1

[4] = tested on: OCI-AML2
Method in brief: as §1

| SMILES | cell viability ([1]; SRSF2 genotype: SRSF2 P95H/wt) | cell viability ([1]; SRSF2 genotype: SRSF2 wt/wt) [%] | cell viability ([2]; SRSF2 genotype: SRSF2 P95H/wt) [%] | cell viability ([2]; SRSF2 genotype: SRSF2 wt/wt) [%] | cell viability ([3]; SRSF2 genotype: SRSF2 P95H/wt) [%] | cell viability ([3]; SRSF2 genotype: SRSF2 wt/wt) [%] | cell viability ([4]; SRSF2 genotype: P95H/wt) [%] | cell viability ([4]; SRSF2 genotype: wt/wt) [%] |
| --- | --- | --- | --- | --- | --- | --- | --- | --- |
| C[C@H](Oc1ccc(S(C)(=O)=O)cc1C(=O)N1CCN(c2ncc(C(F)(F)F)cc2F)CC1)C(F)(F)F | 105% and 98.9% | 95 | 97.1 | 107 | 97.3 | 105 | 101 | 104 |
| CCCc1cc(C)[nH]c(=O)c1CNC(=O)c1cc(-c2ccc(N3CCN(C(C)C)CC3)nc2)cc2c1cnn2C(C)C | 36.5% and 35% | 30.5 | 81.1 | 80 | 49.8 | 60.8 | 4.14 | 31.8 |
| CC(=O)OCC=Cc1ccccc1 [Cinnamyl acetate] | 98.4% and 95.9% | 104 | 99.4 | 95.9 | 101 | 102 | 101 | 111 |
| O=S1(=O)CCN(CN2CCS(=O)(=O)NC2)CN1 [Taurolidine] | 98.7% and 105% | 108 | 104 | 111 | 103 | 105 | 123 | 97.5 |
| Cn1c(Nc2ccc(C(F)(F)F)cc2)nc2cc(Oc3ccnc(-c4ncc(C(F)(F)F)[nH]4)c3)ccc21 | 59.6% and 69.8% | 47.5 | 52.3 | 58.6 | 64.2 | 50.1 | 38.6 | 47.4 |
| COc1ccc(-c2cc3c(C)nc(N)nc3n([C@H]3CC[C@H](OCCO)CC3)c2=O)cn1 | 40.2% and 40.4% | 39.5 | 32.4 | 27.5 | 22.9 | 23.3 | 1.55 | 8.86 |
| NC(=O)c1cccc(-c2cccc(OC(=O)NC3CCCCC3)c2)c1 | 95.8% and 91.2% | 96.1 | 95 | 92.4 | 99.5 | 99 | 88.6 | 96.4 |
| COC(=O)N1CCN(Cc2cccc(NC(=O)Nc3ccc(C)nc3)c2F)CC1 | 89.4% and 89.7% | 96.5 | 91.9 | 94.2 | 100 | 99.9 | 88.4 | 87.2 |
| Oc1ccc(Cc2nc3c(Cc4ccccc4)nc(-c4ccc(O)cc4)cn3c2O)cc1 [Coelenterazine] | 96.7% and 92.9% | 101 | 94.9 | 93.5 | 86.2 | 97 | 98.8 | 98 |
| CC1=C(/C=C/C(C)=C/C=C/C(C)=C/C(=O)O)C(C)(C)CCC1 [All-trans Retinoic Acid (Tretinoin)] | 88.7% and 90.3% | 93 | 68.7 | 73.6 | 54.2 | 75.3 | 11.3 | 37.4 |
| C[C@]1(O)C[C@@H](c2nc(-c3ccc4ccc(-c5ccccc5)nc4c3)c3c(N)nccn32)C1 [OSI-906 (Linsitinib)] | 79.7% and 90.1% | 80.6 | 41.9 | 40.8 | 72.2 | 82.2 | 29.6 | 38.1 |
| Cn1c(=O)cc(N2CCC[C@@H](N)C2)n(Cc2cc(F)ccc2C#N)c1=O [Trelagliptin] | 100% and 93.3% | 92.1 | 96.8 | 101 | 98.3 | 99.2 | 100 | 102 |
| CC(C)OC(=O)C(C(=O)OC(C)C)=C1SC=CS1 [Malotilate] | 92.5% and 94.4% | 93.6 | 76.5 | 83.6 | 89.5 | 99.4 | 85 | 88.8 |
| CN1CCC(=C2c3ccccc3CC(=O)c3sccc32)CC1 [Ketotifen fumarate (Zaditor)] | 104% and 101% | 97.7 | 94.7 | 104 | 94.6 | 101 | 91 | 107 |
| C=CC(=O)Nc1cccc(Nc2nc(Nc3ccc(Oc4ccnc(C(=O)NC)c4)cc3)ncc2F)c1 | 87.5% and 95.6% | 85.1 | 83.4 | 83.8 | 53.1 | 53.4 | 57.5 | 63.8 |
| COc1cc2c(cc1O)CC[n+]1cc3c(OC)c(OC)ccc3cc1-2 [Jatrorrhizine chloride] | 84.4% and 88.5% | 90.3 | 92.6 | 92.9 | 97.6 | 90.5 | 93.5 | 91.4 |
| O=C(NOCC(O)CO)c1cc(Br)c(F)c(F)c1Nc1ccc(I)cc1F (stereo unspecified) | 81.1% and 89.7% | 83.2 | 41.3 | 37.3 | 50.1 | 36.6 | 40.6 | 45 |
| Cc1ccccc1N=Nc1ccc(NC(=O)c2ccnn2C)c(C)c1 | 84.3% and 77.9% | 88 | 82.3 | 87.2 | 102 | 95 | 73.1 | 74.5 |
| CC1CNc2c(cccc2S(=O)(=O)N[C@@H](CCCNC(=N)N)C(=O)N2CC[C@@H](C)C[C@@H]2C(=O)O)C1 (stereo partly specified) [Argatroban] | 107% and 105% | 94 | 100 | 108 | 103 | 101 | 91.7 | 107 |
| [F][Ti]([F])([F])[F] [Titanium tetrafluoride] | 102% and 89.4% | 98.7 | 99.2 | 105 | 97.3 | 102 | 98.9 | 99 |
| O=C(Nc1ccccc1)Nc1ccc(-c2ccc(C(=O)[C@@H]3CCC[C@H]3C(=O)O)cc2)cc1 | 96.9% and 97.6% | 98.8 | 106 | 106 | 102 | 103 | 103 | 109 |

| SMILES | cell viability ([1]; SRSF2 genotype: SRSF2 P95H/wt) | cell viability ([1]; SRSF2 genotype: SRSF2 wt/wt) [%] | cell viability ([2]; SRSF2 genotype: SRSF2 P95H/wt) [%] | cell viability ([2]; SRSF2 genotype: SRSF2 wt/wt) [%] | cell viability ([3]; SRSF2 genotype: SRSF2 P95H/wt) [%] | cell viability ([3]; SRSF2 genotype: SRSF2 wt/wt) [%] | cell viability ([4]; SRSF2 genotype: P95H/wt) [%] | cell viability ([4]; SRSF2 genotype: wt/wt) [%] |
| --- | --- | --- | --- | --- | --- | --- | --- | --- |
| COC(=O)C=Cc1ccc(O)c(OC)c1 [Ferulic acid methyl ester] | 106% and 99.9% | 108 | 95.4 | 104 | 105 | 104 | 104 | 104 |
| C=C1CCC[C@]2(C)C[C@]3(O)OC(=O)C(C)=C3C[C@@H]12 [Atractylenolide III] | 105% and 101% | 99.3 | 101 | 102 | 102 | 99 | 94.9 | 106 |
| CC1(C)[C@@H](O[C@H]2O[C@H](C(=O)O)[C@@H](O)[C@H](O)[C@H]2O[C@@H]2O[C@H](C(=O)O)[C@@H](O)[C@H](O)[C@H]2O)CC[C@]2(C)[C@H]3C(=O)C=C4[C@@H]5C[C@@](C)(C(=O)O)CC[C@]5(C)CC[C@@]4(C)[C@]3(C)CC[C@@H]12 [Diammonium Glycyrrhizinate] | 98.9% and 104% | 99.1 | 101 | 99.7 | 100 | 103 | 101 | 114 |
| COc1c(N2C[C@@H]3CCCN[C@@H]3C2)c(F)cc2c(=O)c(C(=O)O)cn(C3CC3)c12 [Moxifloxacin hydrochloride] | 104% and 99.6% | 93.3 | 101 | 105 | 92.9 | 98.5 | 90.4 | 97.2 |
| CC1(C)S[C@@H]2[C@H](NC(=O)Cc3ccccc3)C(=O)N2[C@H]1C(=O)O [Penicillin G Sodium] | 100% and 92% | 99.5 | 98.5 | 107 | 96.9 | 103 | 91.9 | 109 |
| O=C(O)[C@H]1O[C@@H](Oc2cc3oc(-c4ccccc4)cc(=O)c3c(O)c2O)[C@H](O)[C@@H](O)[C@@H]1O [Baicalin] | 98.7% and 105% | 109 | 101 | 97.8 | 98.7 | 107 | 99.9 | 95.3 |
| O=C(NO)c1cnc(NC2(c3ccccc3)CC2)nc1 | 8.09% and 28.4% | 35.4 | 3.94 | 3.14 | 4.83 | 1.94 | 0.88 | 2.07 |
| Clc1cccc(-c2nnnn2Cc2cccnc2)c1Cl | 103% and 112% | 106 | 102 | 101 | 101 | 108 | 108 | 116 |
| CC(C)=CCC/C(C)=C\CO [Nerol] | 109% and 104% | 104 | 110 | 114 | 106 | 107 | 103 | 109 |
| COC(=O)C1=C(C)NC(C)=C(C(=O)OC)C1c1ccccc1[N+](=O)[O-] [Nifedipine (Adalat)] | 76.5% and 90.2% | 80.8 | 57.5 | 51.7 | 49.3 | 49.5 | 29.4 | 48.4 |
| COc1cc(OC)c(/C=C/S(=O)(=O)Cc2ccc(OC)c(NCC(=O)O)c2)c(OC)c1 | 16.5% and 39% | 35.6 | 5.99 | 9.46 | 0.51 | 0.74 | 1.32 | 2.98 |
| C[C@H]1[C@H](NC(=O)/C(=N\OC(C)(C)C(=O)O)c2csc(N)n2)C(=O)N1S(=O)(=O)O [Aztreonam (Azactam, Cayston)] | 106% and 99.5% | 109 | 96.8 | 112 | 103 | 108 | 98.4 | 104 |
| CS(=O)(=O)c1ccc(C2=C(c3ccccc3)C(=O)OC2)cc1 [Rofecoxib (Vioxx)] | 98.7% and 95.2% | 93.5 | 98.6 | 104 | 94.7 | 101 | 87.8 | 98.8 |
| CC(=O)[O-].[K+] [Potassium acetate] | 100% and 97.3% | 103 | 106 | 97.5 | 96.7 | 99.6 | 111 | 93.4 |
| CCCCCCCCCCCCCCCCn1cc[n+](Cc2ccccc2)c1C | 0.26% and 0.36% | 0.22 | 0.21 | 0.19 | 0.01 | 0 | 0.05 | 0.07 |
| O=C(NC[C@H]1CN(c2ccc(N3CCOCC3=O)cc2)C(=O)O1)c1ccc(Cl)s1 [Rivaroxaban (Xarelto)] | 87.3% and 85.4% | 92.3 | 92.5 | 91.3 | 96.8 | 97.1 | 90.8 | 85.8 |
| CCCC(CCC)C(=O)O [Divalproex sodium] | 105% and 102% | 103 | 101 | 111 | 105 | 105 | 93.3 | 108 |
| C[C@@H](CN1CC(=O)NC(=O)C1)N1CC(=O)NC(=O)C1 [Dexrazoxane Hydrochloride] | 99.3% and 102% | 97.5 | 92.4 | 96.4 | 70.5 | 78 | 75.2 | 76.2 |
| Cc1onc(-c2ccccc2)c1-c1ccc(S(N)(=O)=O)cc1 [Valdecoxib] | 97.6% and 94.6% | 95.6 | 96.4 | 97.6 | 90.6 | 95.4 | 81.8 | 88.5 |
| CC(=O)N[C@@H](CS)C(=O)O [Acetylcysteine] | 101% and 97.9% | 95.6 | 97.5 | 92.6 | 97 | 97.5 | 102 | 98 |
| CCc1c(C(=O)NCCc2ccc(N3CCCCC3)cc2)[nH]c2ccc(Cl)cc12 | 107% and 104% | 111 | 106 | 108 | 85.4 | 102 | 112 | 107 |
